# Measurements from ChEMBL document CHEMBL2218924, “A broad activity screen in support of a chemogenomic map for kinase signalling research and drug discovery” (Biochem J, 2013).
# Target: Serine/threonine-protein kinase Nek6 (Homo sapiens) (UniProt Q9HC98)
# Conditions: at 1 µM
# Chain of Serine/threonine-protein kinase Nek6 (Homo sapiens) (Q9HC98 whole entry): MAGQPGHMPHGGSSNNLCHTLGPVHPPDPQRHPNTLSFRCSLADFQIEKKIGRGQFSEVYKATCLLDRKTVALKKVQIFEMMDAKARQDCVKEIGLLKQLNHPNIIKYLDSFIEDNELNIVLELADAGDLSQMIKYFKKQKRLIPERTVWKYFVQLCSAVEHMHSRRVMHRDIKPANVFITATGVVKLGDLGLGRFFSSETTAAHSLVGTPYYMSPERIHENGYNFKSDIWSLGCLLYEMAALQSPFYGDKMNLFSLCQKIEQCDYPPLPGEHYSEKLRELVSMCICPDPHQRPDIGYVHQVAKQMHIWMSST
row,Structure (SMILES),residual activity
1,CCCCc1c(-c2ccc(OC)cc2)[nH]c2nccnc12,113% (inactive)
2,O=C(CCCc1ccc(-c2ccccc2F)cc1)Nc1ccc(O)cc1,112% (inactive)
3,O=c1c(-c2ccc(F)cc2)c(-c2ccncc2)[nH]n1-c1ccc(Cl)cc1,101% (inactive)
4,COc1ccc(CNC(=O)Nc2ncc([N+](=O)[O-])s2)cc1,114% (inactive)
5,CN(C)S(=O)(=O)c1ccc2c(c1)/C(=C/c1cc3c([nH]1)CCCC3)C(=O)N2,115% (inactive)
6,Nc1nc(Nc2ccc(S(N)(=O)=O)cc2)nn1C(=O)c1c(F)cccc1F,105% (inactive)

# Target: Serine/threonine-protein kinase Nek6 (Homo sapiens) (UniProt Q9HC98)
# Conditions: at 10 µM
row,Structure (SMILES),residual activity [%]
1,NCCNc1ncc(C(N)=O)c(Nc2cccc(C(F)(F)F)c2)n1,111
2,CCCCc1c(-c2ccc(OC)cc2)[nH]c2nccnc12,100
3,O=C(CCCc1ccc(-c2ccccc2F)cc1)Nc1ccc(O)cc1,127
4,COc1ccc(CNC(=O)Nc2ncc([N+](=O)[O-])s2)cc1,103
5,CN(C)S(=O)(=O)c1ccc2c(c1)/C(=C/c1cc3c([nH]1)CCCC3)C(=O)N2,114
6,Nc1nc(Nc2ccc(S(N)(=O)=O)cc2)nn1C(=O)c1c(F)cccc1F,115

# Target: Serine/threonine-protein kinase Nek7 (Homo sapiens) (UniProt Q8TDX7)
# Conditions: at 1 µM
# Chain of Serine/threonine-protein kinase Nek7 (Homo sapiens) (Q8TDX7 whole entry, looked up): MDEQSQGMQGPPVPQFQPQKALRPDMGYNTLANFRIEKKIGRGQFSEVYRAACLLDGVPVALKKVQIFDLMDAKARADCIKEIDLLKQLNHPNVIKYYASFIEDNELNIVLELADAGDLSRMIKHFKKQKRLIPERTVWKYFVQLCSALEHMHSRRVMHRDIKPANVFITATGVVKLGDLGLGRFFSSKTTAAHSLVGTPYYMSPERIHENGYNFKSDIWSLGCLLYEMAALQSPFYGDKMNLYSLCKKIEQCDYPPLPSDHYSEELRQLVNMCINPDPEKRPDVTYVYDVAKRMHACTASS
row,Structure (SMILES),residual activity
1,Cc1cc(C)c(/C=C2\C(=O)Nc3ccccc32)[nH]1,101% (inactive)
2,N#C/C(=C\c1ccc(O)c(O)c1)C(=O)NCc1ccccc1,101% (inactive)
3,CN(C)S(=O)(=O)c1ccc2c(c1)/C(=C/c1cc3c([nH]1)CCCC3)C(=O)N2,111% (inactive)
4,Nc1nc(Nc2ccc(S(N)(=O)=O)cc2)nn1C(=O)c1c(F)cccc1F,111% (inactive)

# Target: Serine/threonine-protein kinase Nek7 (Homo sapiens) (UniProt Q8TDX7)
# Conditions: at 10 µM
row,Structure (SMILES),residual activity
1,O=C1Nc2ccccc2/C1=C\c1c(Cl)[nH]c2ccccc12,142% (inactive)
2,O=C1C(Cl)=C(N2C(=O)CCC2=O)C(=O)c2ccccc21,96% (inactive)
3,O=C(NC(NC(=S)Nc1ccc(F)c([N+](=O)[O-])c1)C(Cl)(Cl)Cl)C(c1ccccc1)c1ccccc1 (stereo not drawn),96% (inactive)
4,CCCCc1c(-c2ccc(OC)cc2)[nH]c2nccnc12,112% (inactive)
5,O=C(Nc1ccc(Cl)cc1)c1ccccc1NCc1ccncc1,120% (inactive)
6,N#C/C(=C\c1ccc(O)c(O)c1)C(=O)NCc1ccccc1,125% (inactive)
7,Nc1nc(Nc2ccc(S(N)(=O)=O)cc2)nn1C(=O)c1c(F)cccc1F,105% (inactive)
